# Results taken from PubChem BioAssay (NCATS).
# Records with an inconclusive call do not appear. Entries that show only a call come without a potency. A number with no mark means an inactive call. The source made the active and inactive calls. Unless noted, the call rests on the fitted dose curve; in most records, active means well fitted curve in the direction sought with a large enough effect; inconclusive means small, poorly fitted or top-dose-only effect, or another doubt; inactive means no such curve, though single readings can be large; an effect the other way counts as inactive or inconclusive.
# What was measured:
# [1] = qHTS to identify inhibitors of the type 1 interferon - major histocompatibility complex class I in skeletal muscle: primary screen against the NCATS Pharmaceutical Collection (AID 1347407);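 further: luminescence of HiBiT knocked into endogenous HLA-B as interferon-induced MHC class I level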; further: potency means the concentration at half of the fitted maximal effect
# Procedure, shortened: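 Cells were seeded with 4 ng/ml IFN-beta, incubated 1 h, then dosed with compounds over eight 1:5 steps up to 46 uM final. After 24 h at 37 C, HiBiT lytic reagent was added and luminescence read after 10 min lysis in the dark.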
# [2] = molecular target: Protein phosphatase 1D (Homo sapiens) (UniProt O15297); experiment: RapidFire Mass Spectrometry qHTS Assay for Modulators of WT P53-Induced Phosphatase 1 (WIP1) (AID 1347424);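 further: amount of dephosphorylated VEPPL-S-QETFS peptide product formed by WIP1; series mostly up to about 63 µM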
# Protein phosphatase 1D (Homo sapiens), sequence (O15297 whole entry, looked up): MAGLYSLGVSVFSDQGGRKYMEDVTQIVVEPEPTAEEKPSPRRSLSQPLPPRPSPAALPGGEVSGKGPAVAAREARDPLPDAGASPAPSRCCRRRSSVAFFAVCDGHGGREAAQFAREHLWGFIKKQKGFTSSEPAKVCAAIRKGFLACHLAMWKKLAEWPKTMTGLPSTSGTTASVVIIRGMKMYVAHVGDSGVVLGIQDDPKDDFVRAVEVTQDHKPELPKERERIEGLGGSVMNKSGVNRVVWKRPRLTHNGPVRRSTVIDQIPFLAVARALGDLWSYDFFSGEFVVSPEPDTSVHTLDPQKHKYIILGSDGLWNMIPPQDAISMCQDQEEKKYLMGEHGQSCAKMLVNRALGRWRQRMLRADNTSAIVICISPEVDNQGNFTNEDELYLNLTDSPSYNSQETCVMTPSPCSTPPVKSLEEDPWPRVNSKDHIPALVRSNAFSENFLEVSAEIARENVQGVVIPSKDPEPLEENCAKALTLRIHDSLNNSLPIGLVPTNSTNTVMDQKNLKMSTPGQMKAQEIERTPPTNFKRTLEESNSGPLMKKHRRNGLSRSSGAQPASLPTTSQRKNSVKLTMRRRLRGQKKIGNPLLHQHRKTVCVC
# Procedure, shortened: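 RapidFire mass spectrometry measured dephosphorylated peptide after 5 min room-temperature reaction of 2 uM VEPPL-pS-QETFS with 10 nM WIP1 (50 mM Tris-HCl pH 7.5, 30 mM MgCl2, 0.1 mM EGTA, BSA), following 1 hr compound preincubation; 1 uM isotope-labelled product standard.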
# [3] = Primary qHTS for inhibitors of La Crosse Virus (LACV) - induced cell death in SH-SY5Y cells (AID 1508616);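 further: top concentration of the series differs between compounds; higher means more rescue of cells from virus-induced death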
# Procedure, shortened: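 Screening measures cell viability in LACV-infected SH-SY5Y cultures. Compound was added before virus (0.01 MOI), and ATP was detected by luminescence 6 days later.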
# [4] = molecular target: Calcium and integrin-binding protein 1 (Homo sapiens) (UniProt Q99828); experiment: Primary qHTS for Identification of Calcium Integrin Binding Protein 1 (CIB1) Competitor (AID 1508620);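 further: GST tagged CIB1 binding a fluorescein labelled alphaIIb integrin peptide tracer; top concentration of the series differs between compounds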
# Calcium and integrin-binding protein 1 (Homo sapiens), sequence (Q99828 whole entry, looked up): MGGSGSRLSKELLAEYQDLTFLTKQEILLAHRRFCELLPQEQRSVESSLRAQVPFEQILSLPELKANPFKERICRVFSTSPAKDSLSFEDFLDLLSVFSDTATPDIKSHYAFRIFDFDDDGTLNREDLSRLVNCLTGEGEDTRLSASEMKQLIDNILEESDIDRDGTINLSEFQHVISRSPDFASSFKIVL
# Procedure, shortened: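 CIB1-GST (1 uM final) and compound incubated 15 min at room temperature before adding FITC-alphaIIb peptide tracer (100 nM final). Competition for binding read by fluorescence polarization (ex 480, em 540) after another 15 min at room temperature.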
# [5] = Primary qHTS for small molecule stabilizers of the endoplasmic reticulum resident proteome: Secreted ER Calcium Modulated Protein (SERCaMP) assay (AID 1508630); further: potency means the concentration at half of the fitted maximal effect
# Procedure, shortened: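 The SH-SY5Y reporter protocol was run at 3 concentrations up to 38.3 uM (primary) or 11 concentrations (follow-up): 16 h compound, 100 nM thapsigargin for 4 h, then extracellular luciferase luminescence.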
# [6] = A High-Content qHTS Against Drug Library for the Identification of Small Molecules that Inhibit DYT1 Early Onset Primary Dystonia-Associated Cell Pathology (AID 1645839; calls by dose curve; further: potency means the concentration at half of the fitted maximal effect)
# Procedure, shortened: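 High-content imaging quantified EGFP-TorsinA mislocalization in HEK293-derived cells inducibly expressing DYT1 mutant torsinA, after 48 h exposure to compound given together with tetracycline induction. Cell count served as a toxicity channel alongside %pathology.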
# [7] = molecular target: Cytochrome P450 2D6 (Homo sapiens) (UniProt P10635); experiment: Cytochrome P450 family 2 subfamily D member 6 (CYP2D6) small molecule antagonists: luciferase biochemical (cell-free) qHTS assay (AID 1645840; active means well fitted curve in the direction sought with a large enough effect in the repeat runs; an effect the other way counts as inactive or inconclusive; further: nearly all actives have a fitted effect of over 55% in size; further: potency means the concentration at half of the fitted maximal effect)
# Cytochrome P450 2D6 (Homo sapiens), sequence (P10635 whole entry, looked up): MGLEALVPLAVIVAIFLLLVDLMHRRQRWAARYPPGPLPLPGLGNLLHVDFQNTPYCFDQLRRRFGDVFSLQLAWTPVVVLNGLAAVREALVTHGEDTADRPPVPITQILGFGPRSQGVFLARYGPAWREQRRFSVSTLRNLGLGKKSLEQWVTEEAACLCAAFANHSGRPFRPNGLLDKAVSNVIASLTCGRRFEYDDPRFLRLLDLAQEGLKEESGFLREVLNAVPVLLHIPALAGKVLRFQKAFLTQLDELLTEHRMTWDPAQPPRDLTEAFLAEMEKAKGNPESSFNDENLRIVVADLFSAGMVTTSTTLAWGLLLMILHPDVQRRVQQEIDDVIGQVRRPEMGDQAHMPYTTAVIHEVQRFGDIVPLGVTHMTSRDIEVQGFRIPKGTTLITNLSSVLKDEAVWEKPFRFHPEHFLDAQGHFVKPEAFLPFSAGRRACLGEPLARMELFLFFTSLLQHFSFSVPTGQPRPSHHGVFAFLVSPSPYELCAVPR
# Procedure, shortened: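 P450-Glo CYP2D6 system: proluciferin substrate converted by enzyme to luciferin, read by luminescence proportional to activity. Enzyme-substrate mix with compound 10 min at room temperature, then NADPH regeneration 1 h before detection reagent.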
# [8] = molecular target: Cytochrome P450 2C9 (Homo sapiens) (UniProt P11712); experiment: Cytochrome P450 family 2 subfamily C member 9 (CYP2C9) small molecule antagonists: luciferase biochemical (cell-free) qHTS assay (AID 1645842; active means well fitted curve in the direction sought with a large enough effect in the repeat runs; an effect the other way counts as inactive or inconclusive; further: nearly all actives have a fitted effect of over 55% in size; further: potency means the concentration at half of the fitted maximal effect)
# Cytochrome P450 2C9 (Homo sapiens), sequence (P11712 whole entry, looked up): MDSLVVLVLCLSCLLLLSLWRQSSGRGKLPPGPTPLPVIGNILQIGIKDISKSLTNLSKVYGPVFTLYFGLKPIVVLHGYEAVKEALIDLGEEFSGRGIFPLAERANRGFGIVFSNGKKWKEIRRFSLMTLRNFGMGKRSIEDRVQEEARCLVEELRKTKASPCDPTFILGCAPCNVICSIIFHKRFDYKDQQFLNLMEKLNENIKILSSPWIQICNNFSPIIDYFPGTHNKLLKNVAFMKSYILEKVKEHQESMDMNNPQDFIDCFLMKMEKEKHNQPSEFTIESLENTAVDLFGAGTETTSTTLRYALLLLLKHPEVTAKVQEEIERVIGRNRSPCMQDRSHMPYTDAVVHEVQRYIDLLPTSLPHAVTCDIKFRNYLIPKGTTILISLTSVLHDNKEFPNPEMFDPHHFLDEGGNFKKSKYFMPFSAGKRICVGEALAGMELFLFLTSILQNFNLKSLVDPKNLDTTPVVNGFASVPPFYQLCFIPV
# Procedure, shortened: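 P450-Glo CYP2C9 system: proluciferin substrate with enzyme in mix containing 0.4% BSA, 10 min at room temperature, then NADPH regeneration solution added and incubated 1 h at 37C. Detection reagent stopped reaction; luminescence read after 20 min as RLU.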
# [9] = molecular target: Protein phosphatase 1D (Homo sapiens) (UniProt O15297); experiment: Rhodamine-PBP qHTS Assay for Modulators of WT P53-Induced Phosphatase 1 (WIP1) (AID 1347425)
# Procedure, shortened: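 5 nM WIP1 + 10 uM Rh-PBP, 50 mM Tris pH 7.5, 30 mM MgCl2, 1 mM TCEP, 0.1 mM EGTA, BSA; cpds pinned, 1 hr RT; + 10 uM phosphopeptide; fluorescence 1-min reads x 11 min; delta = f1 - f0.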
# [10] = molecular target: Cytochrome P450 3A4 (Homo sapiens) (UniProt P08684); experiment: Cytochrome P450 family 3 subfamily A member 4 (CYP3A4) small molecule antagonists: luciferase qHTS assay (AID 1645841; active means well fitted curve in the direction sought with a large enough effect in the repeat runs; an effect the other way counts as inactive or inconclusive; further: nearly all actives have a fitted effect of over 45% in size)
# Cytochrome P450 3A4 (Homo sapiens), sequence (P08684 whole entry, looked up): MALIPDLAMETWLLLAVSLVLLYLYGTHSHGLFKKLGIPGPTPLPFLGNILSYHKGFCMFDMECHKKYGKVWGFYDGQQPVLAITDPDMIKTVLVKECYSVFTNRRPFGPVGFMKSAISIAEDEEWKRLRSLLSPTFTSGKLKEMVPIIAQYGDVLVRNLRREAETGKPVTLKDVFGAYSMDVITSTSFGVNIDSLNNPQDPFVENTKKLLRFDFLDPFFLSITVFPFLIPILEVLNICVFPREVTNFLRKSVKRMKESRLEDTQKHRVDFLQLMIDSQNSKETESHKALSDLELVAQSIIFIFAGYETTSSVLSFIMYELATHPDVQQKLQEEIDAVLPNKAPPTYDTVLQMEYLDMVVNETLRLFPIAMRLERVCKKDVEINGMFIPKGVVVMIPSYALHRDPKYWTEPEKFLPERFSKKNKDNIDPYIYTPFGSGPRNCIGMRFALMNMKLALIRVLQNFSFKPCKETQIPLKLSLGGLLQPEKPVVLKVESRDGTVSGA
# Procedure, shortened: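 Luminescent CYP3A4 activity readout: compounds plus enzyme-substrate mix 10 min at room temperature, reaction started with NADPH regenerating system for 1 h, stopped with detection reagent, read after 20 min. Ketoconazole served as control.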
# [11] = Confirmatory qHTS for small molecule stabilizers of the endoplasmic reticulum resident proteome: Secreted ER Calcium Modulated Protein (SERCaMP) assay (AID 1508628); further: nearly all actives have a fitted effect of over 40% in size; further: potency means the concentration at half of the fitted maximal effect
# Procedure, shortened: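 GLuc-SERCaMP-expressing SH-SY5Y cells, pretreated 16 h with compound, are challenged with thapsigargin to empty ER calcium stores; after 4 h, coelenterazine is added directly to the medium and luminescence is imaged.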
# [12] = Cell Viability qHTS for small molecule stabilizers of the endoplasmic reticulum resident proteome (AID 1508629); settings: cell viability counter-screen, 100 nM thapsigargin for final 4 h;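 further: human SH-SY5Y neuroblastoma cells carrying the GLuc-SERCaMP reporter; compound exposure about 46 h in total before the viability read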
# [13] = Counterscreen qHTS for small molecule stabilizers of the endoplasmic reticulum resident proteome: GLuc-NoTag assay (AID 1508627);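 further: SH-SY5Y cells given compound then 100 nM thapsigargin to empty ER calcium; series mostly up to about 76 µM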
# Procedure, shortened: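 Counterscreen line: SH-SY5Y-GLuc-NoTag cells, treated with compound 19 hr before a 4 hr, 100 nM thapsigargin calcium depletion. Secreted Gaussia luciferase in the medium was measured by luminescence after coelenterazine was added (0.07x final), with cells unlysed.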
# [14] = molecular target: N-terminal Xaa-Pro-Lys N-methyltransferase 1 (Homo sapiens) (UniProt Q9BV86); experiment: Confirmatory qHTS for Inhibitors of N-terminal methyltransferase 1 (NTMT1): MTaseGlo Assay (AID 1645874);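 further: luminescence from SAH made as NTMT1 methylates SPKRIA peptide using SAM; series mostly up to about 100 µM; nearly all actives have a fitted effect of over 65% in size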
# N-terminal Xaa-Pro-Lys N-methyltransferase 1 (Homo sapiens), sequence (Q9BV86 whole entry, looked up): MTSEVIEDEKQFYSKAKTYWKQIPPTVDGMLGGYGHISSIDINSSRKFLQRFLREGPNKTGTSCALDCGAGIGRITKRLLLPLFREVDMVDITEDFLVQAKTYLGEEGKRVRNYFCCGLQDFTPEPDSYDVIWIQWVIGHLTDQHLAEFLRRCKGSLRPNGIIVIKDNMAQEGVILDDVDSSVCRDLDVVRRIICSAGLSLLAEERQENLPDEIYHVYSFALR
# Procedure, shortened: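 Enzyme mix (125 nM NTMT1, 100 uM SAM) + compound, 15 min RT; + 1 uM SPKRIA, 30 min RT, dark; MTase-Glo reagent 30 min, detection solution 30 min; luminescence. % inhibition vs no-enzyme/DMSO controls, 4-parameter Hill fit.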
smiles,measurement,setting,value
Cc1onc(-c2c(Cl)cccc2Cl)c1C(=O)N[C@@H]1C(=O)N2[C@@H]1SC(C)(C)[C@@H]2C(=O)O,Potency,[1],inactive
same,Potency,[2],inactive
same,Potency,[3],inactive
same,Potency,[4],inactive
same,Potency,[5],inactive
same,Potency,[6],inactive
same,Potency,[7],inactive
same,Potency,[8],20.4 µM (active)
CN1CCC[C@@H]1c1cccnc1,Potency,[1],inactive
same,Potency,[2],inactive
same,outcome,[9],inactive
same,Potency,[4],inactive
same,Potency,[5],inactive
same,Potency,[6],inactive
same,Potency,[7],inactive
same,outcome,[10],inactive
Oc1c(I)cc(I)c2cccnc12,Potency,[1],inactive
same,Potency,[2],inactive
same,outcome,[9],inactive
same,Potency,[4],inactive
same,Potency,[5],inactive
same,Potency,[7],inactive
same,Potency,[8],inactive
O=C1OCCN1/N=C/c1ccc([N+](=O)[O-])o1,Potency,[1],inactive
same,Potency,[2],inactive
same,Potency,[3],inactive
same,Potency,[4],inactive
same,Potency,[6],inactive
CN1CCCC(CC2c3ccccc3Sc3ccccc32)C1 (centres undefined),Potency,[1],inactive
same,Potency,[2],inactive
same,Potency,[3],inactive
same,Potency,[4],inactive
same,Potency,[11],22.4 µM (active)
same,max response,[12],-16.7%
same,Potency,[8],inactive
NC(=O)CC[C@@H]1NC(=O)[C@H](Cc2ccccc2)NC(=O)[C@H](Cc2ccc(O)cc2)NC(=O)CCSSC[C@@H](C(=O)N2CCC[C@H]2C(=O)N[C@@H](CCCN=C(N)N)C(=O)NCC(N)=O)NC(=O)[C@H](CC(N)=O)NC1=O,Potency,[1],inactive
same,Potency,[2],inactive
same,Potency,[3],inactive
same,Potency,[4],inactive
same,Potency,[6],inactive
same,Potency,[8],inactive
Cc1c(F)c(N2CCNC(C)C2)cc2c1c(=O)c(C(=O)O)cn2C1CC1 (centres undefined),Potency,[1],inactive
same,Potency,[2],inactive
same,Potency,[3],inactive
same,Potency,[4],inactive
same,Potency,[5],inactive
same,Potency,[6],inactive
same,Potency,[7],inactive
same,Potency,[8],inactive
CC1(C)O[C@@H]2[C@@H](CO[C@@]3(COS(N)(=O)=O)OC(C)(C)O[C@@H]23)O1,Potency,[1],inactive
same,Potency,[2],inactive
same,Potency,[3],inactive
same,Potency,[4],inactive
same,Potency,[5],inactive
same,Potency,[7],inactive
same,Potency,[8],inactive
NC(CO)(CO)CO,Potency,[1],inactive
same,Potency,[2],inactive
same,Potency,[3],inactive
same,Potency,[4],inactive
same,Potency,[7],inactive
same,Potency,[8],inactive
CC(C)COC(=O)c1ccc(N)cc1,Potency,[1],inactive
same,Potency,[2],inactive
same,outcome,[9],inactive
same,Potency,[4],inactive
same,Potency,[6],inactive
CN1[C@@H]2CC[C@H]1CC(OC(=O)c1c[nH]c3ccccc13)C2 (some centres undefined),Potency,[1],inactive
same,Potency,[2],inactive
same,Potency,[3],inactive
same,Potency,[4],inactive
same,outcome,[13],inactive
same,Potency,[11],inactive
same,Potency,[5],35.5 µM (active)
same,Potency,[6],inactive
same,Potency,[7],12.3 µM (active)
same,Potency,[8],inactive
Nc1nc2ncc(CNc3ccc(C(=O)N[C@@H](CCC(=O)O)C(=O)O)cc3)nc2c(=O)[nH]1,Potency,[1],inactive
same,Potency,[2],inactive
same,Potency,[3],inactive
same,Potency,[4],inactive
same,outcome,[13],inactive
same,Potency,[11],inactive
same,max response,[12],22.5%
same,Potency,[7],inactive
same,Potency,[8],inactive
COc1cc(C=C2CCC/C(=C\c3ccc(O)c(OC)c3)C2=O)ccc1O,Potency,[1],14.9 µM (active)
same,Potency,[2],inactive
same,Potency,[3],inactive
same,Potency,[4],inactive
same,Potency,[6],7.08 µM (active)
CCCSS/C(CCO)=C(\C)N(C=O)Cc1cnc(C)nc1N,Potency,[1],inactive
same,Potency,[2],inactive
same,outcome,[9],inactive
same,Potency,[4],inactive
same,Potency,[5],inactive
same,Potency,[6],inactive
same,Potency,[7],inactive
same,Potency,[8],inactive
N[C@@H](CCC(=O)N[C@@H](CS)C(=O)NCC(=O)O)C(=O)O,Potency,[1],inactive
same,Potency,[2],inactive
same,Potency,[3],inactive
same,Potency,[4],inactive
same,Potency,[5],inactive
same,Potency,[6],inactive
same,Potency,[7],inactive
same,Potency,[8],inactive
CC(=O)Nc1c(I)cc(I)c(C(=O)O)c1I,Potency,[1],inactive
same,Potency,[2],inactive
same,outcome,[9],inactive
same,Potency,[4],inactive
same,Potency,[5],inactive
same,Potency,[6],inactive
same,Potency,[7],19.5 µM (active)
same,Potency,[8],inactive
CCN(CCCCOC(=O)c1ccc(OC)c(OC)c1)C(C)Cc1ccc(OC)cc1 (centres undefined),Potency,[1],inactive
same,Potency,[2],inactive
same,outcome,[9],inactive
same,Potency,[4],inactive
same,Potency,[5],inactive
same,Potency,[6],inactive
same,Potency,[8],inactive
Clc1ccc2c(c1)CCc1cccnc1C2=C1CCNCC1,Potency,[1],inactive
same,Potency,[2],inactive
same,Potency,[3],inactive
same,Potency,[4],inactive
same,Potency,[5],inactive
Cc1ccc(Nc2c(F)cccc2Cl)c(CC(=O)O)c1,Potency,[1],inactive
same,Potency,[2],inactive
same,outcome,[9],inactive
same,Potency,[4],inactive
same,Potency,[6],inactive
COC(=O)C1=C(C)NC(C)=C(C(=O)O[C@@H]2CCCN(Cc3ccccc3)C2)[C@@H]1c1cccc([N+](=O)[O-])c1,Potency,[1],inactive
same,Potency,[2],inactive
same,outcome,[9],inactive
same,Potency,[4],inactive
same,Potency,[8],0.195 µM (active)
same,Potency,[14],inactive
CCCCCCC[N+](CC)(CC)CCCCc1ccc(Cl)cc1,Potency,[1],inactive
same,Potency,[2],inactive
same,Potency,[3],inactive
same,Potency,[4],inactive
same,Potency,[5],inactive
same,Potency,[6],inactive
same,Potency,[7],0.0977 µM (active)
same,Potency,[8],inactive
Oc1cc(O)c2c(c1)O[C@H](c1ccc(O)c(O)c1)[C@H](O)C2,Potency,[1],inactive
same,Potency,[2],inactive
same,outcome,[9],inactive
same,Potency,[4],inactive
same,Potency,[5],inactive
same,Potency,[7],inactive
same,Potency,[8],inactive
C[C@@H]1C[C@H]2[C@@H]3C[C@H](F)C4=CC(=O)C(Cl)=C[C@]4(C)[C@@]3(F)[C@@H](O)C[C@]2(C)[C@@]1(O)C(=O)CO,Potency,[1],inactive
same,Potency,[2],inactive
same,outcome,[9],inactive
same,Potency,[4],inactive
same,Potency,[5],inactive
same,Potency,[6],inactive
same,Potency,[8],inactive
OC[C@H]1O[C@@H](n2cnc3c(=S)nc[nH]c32)[C@H](O)[C@@H]1O,Potency,[1],inactive
same,Potency,[2],inactive
same,Potency,[3],inactive
same,Potency,[4],inactive
same,Potency,[5],inactive
same,Potency,[6],inactive
same,Potency,[7],inactive
same,Potency,[8],11 µM (active)
CCN(CC)CCOC(=O)C(c1ccccc1)C1CCCCC1 (centres undefined),Potency,[1],inactive
same,Potency,[2],inactive
same,outcome,[9],inactive
same,Potency,[4],inactive
same,Potency,[7],3.09 µM (active)
CC(O)(P(=O)(O)O)P(=O)(O)O,Potency,[1],inactive
same,Potency,[2],inactive
same,Potency,[3],inactive
same,Potency,[4],inactive
same,Potency,[5],inactive
same,Potency,[8],inactive
